Screens from PubChem.
HT1080-NT tox: kills 2HG-producing HT-1080-NT fibrosarcoma cells; HT-1080-NT fibrosarcoma viability, CellTiter-Glo ATP luminescence, 48 h; Potency, µM (series often up to 46.1 µM), most hits filed as cytotoxic; hit rate 1.6% among 360,000; AID 686970;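 further: NT is the 2HG producing partner of a matched IDH1 knockdown line; nearly all actives have a fitted effect of over 55% in size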
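Read-out is CellTiter-Glo luminescence after 10 minutes at room temperature, following 48 hours' compound treatment of HT-1080-NT cells (750 cells/well, RPMI, 5% FBS, 37 degrees C).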
HT1080 IDH1KD tx: toxicity to HT-1080 IDH1 knockdown cells (counter line); HT-1080 IDH1 knockdown viability, ATP luminescence, 48 h; Potency, µM (top dose mostly 46.1 µM), usual class: cytotoxic; hit rate 2% among 360,000; AID 686971
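After a 2 h attachment period, IDH1KD HT-1080 cells took pin-transferred compound for 48 h at 37 °C; ATP-based luminescence after 10 min room-temperature reagent incubation reported viability.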
DT40 TDP1 no CPT: qHTS for Inhibitors of human tyrosyl-DNA phosphodiesterase 1 (TDP1): qHTS in cells in absence of CPT. DT40 Tdp1-/- hTDP1 cells, no CPT, ATP luminescence, 48 h. hit rate 15% among 420,000. AID 686978, 2013. Potency, µM (highest dose often 46.2 µM), most hits filed as inhibitors; further: nearly all actives have a fitted effect of over 55% in size
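No-CPT arm: Tdp1-/-;hTDP1 DT40 cells (400/well) plus compounds, incubated ≥48 hr at 37 °C. Readout CellTiter-Glo luminescence.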
TGFb inhibitor: blocks TGF-b signaling; hit rate 1.2% among 410,000; HepG2 CAGA-GFP TGF-b/SMAD3 reporter, GFP fluorescence, 18 h; TGF-beta stimulated, 500 pg/mL final; Potency, µM (titrated, usually from 46.1 µM), usual class: inhibitors; further: nearly all actives have a fitted effect of over 65% in size
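Per well, imaged GFP fluorescence of HEPG2 CAGA-GFP cells gives the signal; cells get compound, then TGF-beta (500 pg/mL final), 18 h at 37 degrees C; %Activity versus -TGF-beta and +DMSO controls.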
HepG2 tox: kills HepG2 cells in TGF-b inhibitor counter-screen | HepG2 CAGA-GFP viability, ATP luminescence, 18 h | Potency, µM (highest dose often 46.1 µM), hits mostly cytotoxic | hit rate 0.76% among 410,000
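HepG2 CAGA-GFP cells (1000/well, DMEM with 1% FBS) received compound, then TGF-beta at 500 pg/mL final, and were incubated 18 hours at 37 degrees C. Viability was read by CellTiter-Glo luminescence. Media-only wells were set as complete cell-killing and DMSO as no toxicity.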
TDP1 cell CPT: growth inhibition of DT40 Tdp1-/-;hTDP1 cells with camptothecin (screen for TDP1 inhibitors); chicken DT40 Tdp1-/-;hTDP1 cells + 20 nM CPT, ATP luminescence, 48 h; Potency, µM (doses to about 46.2 µM), actives largely listed as inhibitors; AID 686979; hit rate 12% among 420,000; further: nearly all actives have a fitted effect of over 55% in size
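Chicken DT40 Tdp1-/- cells complemented with human TDP1, 400 cells/well, exposed to compounds plus 20 nM camptothecin for at least 48 h at 37 C; viability read as ATP content by CellTiter-Glo luminescence.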
Large screens that a line does not name were inactive. In the library only some 17% were active in any assay of this set; here they are far more common. The call rests on the fitted dose curve; in most records, active means well fitted curve in the direction sought with a large enough effect; inconclusive means small, poorly fitted or top-dose-only effect, or another doubt; inactive means no such curve, though single readings can be large; an effect the other way counts as inactive or inconclusive.

CCOc1cc(C2C(C(=O)OC)=C(C)NC3=C2C(=O)c2ccccc23)c(Br)cc1O (centres undefined)	DT40 TDP1 no CPT 18µM, TGFb inhibitor inconclusive, TDP1 cell CPT inconclusive (no result: HT1080-NT tox, HT1080 IDH1KD tx)
Cc1ccc(NC(=O)C2(C)CCN2C(=O)Cc2ccccc2Cl)cc1C (centres undefined)	DT40 TDP1 no CPT inconclusive
O=C(NCC1COc2ccccc2O1)c1ccc(NC(=O)C(c2ccccc2)c2ccccc2)cc1 (centres undefined)	HT1080-NT tox inconclusive, DT40 TDP1 no CPT 9.2µM, TGFb inhibitor inconclusive, TDP1 cell CPT 18.4µM
COc1ccccc1N(C)S(=O)(=O)c1ccc(C(=O)Nc2ccc(C)cc2C)cc1	DT40 TDP1 no CPT 23µM, TDP1 cell CPT inconclusive
CN(C)c1ccc(CC(=O)N2CCCCC2c2cc(C(=O)Nc3cccc(C#N)c3)no2)cc1 (centres undefined)	DT40 TDP1 no CPT 23µM, TDP1 cell CPT inconclusive
CC(C)c1ccc(C2c3c(oc4ccc(Cl)cc4c3=O)C(=O)N2CCCN2CCOCC2)cc1 (centres undefined)	DT40 TDP1 no CPT inconclusive, TDP1 cell CPT 18µM (no result: HT1080-NT tox, HT1080 IDH1KD tx)
CN(C(=O)COC(=O)c1cc(=O)[nH]c2ccccc12)c1ccccc1	DT40 TDP1 no CPT inconclusive
COC(=O)c1ccc(NC(=O)CC2C(=O)N(c3ccc(Cl)cc3)C(=O)N2Cc2cccs2)cc1 (centres undefined)	DT40 TDP1 no CPT inconclusive, TGFb inhibitor inconclusive, TDP1 cell CPT 23µM (no result: HT1080-NT tox, HT1080 IDH1KD tx)
CN1CCN(C(c2cccnc2)c2ccc3cccnc3c2O)CC1 (centres undefined)	DT40 TDP1 no CPT 16µM, TDP1 cell CPT inconclusive
CN(C)CCCN(C(=O)CCSc1ccccc1)c1nc2cc3c(cc2s1)OCO3	HT1080-NT tox inconclusive, HT1080 IDH1KD tx 18.4µM, DT40 TDP1 no CPT 13µM, TGFb inhibitor inconclusive, TDP1 cell CPT 8.2µM
COC(=O)C[C@@H]1C=C[C@H](NC(=O)c2ccccc2)[C@@H](CO)O1	HT1080-NT tox inconclusive (no result: TGFb inhibitor, HepG2 tox)
C[C@H]1CN([C@@H](C)CO)C(=O)c2cc(-c3cccc(F)c3)cnc2O[C@H]1CN(C)C(=O)c1cnccn1	none
CCNC(=O)CC1C(=O)N(c2ccc(C)cc2)C(=O)N1Cc1ccc(C)cc1 (centres undefined)	none (no result: HT1080-NT tox, HT1080 IDH1KD tx)
O=C(O)c1ccc(C(=O)c2cc([N+](=O)[O-])cc([N+](=O)[O-])c2)cc1	none
CCn1c(Sc2ccc([N+](=O)[O-])cn2)nnc1-c1ccco1	HT1080-NT tox 11.6µM, HT1080 IDH1KD tx 18.4µM, DT40 TDP1 no CPT 2.06µM, TGFb inhibitor inconclusive, TDP1 cell CPT 1.64µM
Clc1ccc(-n2nnnc2-c2cnc3ccc(Cl)cc3c2-c2ccccc2)cc1	DT40 TDP1 no CPT inconclusive, TDP1 cell CPT inconclusive
Cc1cc(C)cc(NC(=O)C(NCCN2CCOCC2)c2ccccc2)c1 (centres undefined)	DT40 TDP1 no CPT inconclusive, TGFb inhibitor inconclusive, TDP1 cell CPT inconclusive
CCN1C(=O)[C@H]2[C@@H](c3ccc(C)cc3)N[C@]3(CCCN(Cc4ccccc4)C3=O)[C@H]2C1=O	DT40 TDP1 no CPT inconclusive
O=C(O)COc1nn(Cc2ccccc2)c2ccccc12	none (no result: HT1080-NT tox, HT1080 IDH1KD tx, TGFb inhibitor, HepG2 tox)
Cc1ccc(CN(C)C(=O)c2ccc(NS(=O)(=O)c3ccc4[nH]c(=O)[nH]c4c3)cc2)cc1	TGFb inhibitor inconclusive
O=C(CCl)NCc1cc(-c2ccc(Cl)cc2)no1	HT1080-NT tox 12µM, HT1080 IDH1KD tx 9.2µM, DT40 TDP1 no CPT 18µM, TGFb inhibitor inconclusive, TDP1 cell CPT 10µM
Cc1ccc(/C=C/C(=O)NCC2COc3ccccc3O2)o1 (centres undefined)	DT40 TDP1 no CPT 16µM, TGFb inhibitor inconclusive, TDP1 cell CPT 16µM
CCOc1ccc(C(=O)COC(=O)c2c(-c3ccccc3)noc2C)cc1	HT1080-NT tox inconclusive, HT1080 IDH1KD tx inconclusive, DT40 TDP1 no CPT 21µM, TDP1 cell CPT inconclusive
CC1CCN(c2cc(N3CCN(C(=O)c4ccc(F)c(F)c4)CC3)c([N+](=O)[O-])cc2F)CC1	DT40 TDP1 no CPT 23.1µM, TGFb inhibitor inconclusive, TDP1 cell CPT inconclusive
O=C1NC(c2ccc(Br)cc2)=N/C1=C/c1ccco1	DT40 TDP1 no CPT inconclusive, TDP1 cell CPT 7.31µM
Cn1cc(CN2C[C@H]3CC[C@H]2C3)c(-c2ccccc2F)n1	DT40 TDP1 no CPT inconclusive
CCn1c(SCC(=O)c2cc(C)ccc2C)nc2cc(S(=O)(=O)N3CCOCC3)ccc21	DT40 TDP1 no CPT 18µM, TDP1 cell CPT inconclusive
C=CCNC1=C(Cl)C(=O)c2ccccc2C1=O	DT40 TDP1 no CPT 16.4µM, TGFb inhibitor inconclusive, HepG2 tox 12.6µM, TDP1 cell CPT 14.6µM
COc1cccc(CNC(=O)Cn2ccc3cc(S(=O)(=O)N4CCCC4)ccc32)c1	DT40 TDP1 no CPT inconclusive, TGFb inhibitor inconclusive, TDP1 cell CPT inconclusive
COc1cccc(Nc2nc(C(C)N)cs2)n1 (centres undefined)	HT1080-NT tox inconclusive, DT40 TDP1 no CPT inconclusive, TDP1 cell CPT 13µM
O=C(O)CC/C(=N/NC(=O)c1ccc(-c2ccccc2)cc1)c1ccccc1	none
Cc1cccc(-c2nc(=S)c3c(o2)CCCC3)c1	DT40 TDP1 no CPT inconclusive, TDP1 cell CPT inconclusive
O=C(CSc1nc2ccccc2o1)N1CCN(S(=O)(=O)c2ccc3ccccc3c2)CC1	none
Cc1cccc(C)c1OCC(=O)N1CC2(C)CC1CC(C)(C)C2 (centres undefined)	DT40 TDP1 no CPT 14µM, TDP1 cell CPT inconclusive
COc1cc(C(=O)N/N=C/c2ccc(OC(=O)c3cccc(C)c3)c(OC)c2)ccc1O	DT40 TDP1 no CPT inconclusive, TDP1 cell CPT inconclusive
CCN(CC)S(=O)(=O)c1cc(NC(=O)Cc2ccc(S(=O)(=O)N3CCOCC3)s2)ccc1Cl	HT1080 IDH1KD tx inconclusive, DT40 TDP1 no CPT 13µM, TGFb inhibitor inconclusive, TDP1 cell CPT 21µM
